Data reported in the supplement of paper PMC3334620.
The full ranking holds about 33,000 sequences; the median of “E-score (-0.5 to 0.5)” is about -0.011, and the highest 2% start at about 0.28. Many of the other results were omitted from the sample, so the highest values are more common in it than they were.

What follows are sequences tested against T1, Gcr1 (UniProt P07261) (assay: PBM E-score (8-mer binding enrichment) (E-score (-0.5 to 0.5)); higher = stronger / more preferred TF binding). Settings: protein concentration: 100 nM; construct: GST-full length.
T1 sequence: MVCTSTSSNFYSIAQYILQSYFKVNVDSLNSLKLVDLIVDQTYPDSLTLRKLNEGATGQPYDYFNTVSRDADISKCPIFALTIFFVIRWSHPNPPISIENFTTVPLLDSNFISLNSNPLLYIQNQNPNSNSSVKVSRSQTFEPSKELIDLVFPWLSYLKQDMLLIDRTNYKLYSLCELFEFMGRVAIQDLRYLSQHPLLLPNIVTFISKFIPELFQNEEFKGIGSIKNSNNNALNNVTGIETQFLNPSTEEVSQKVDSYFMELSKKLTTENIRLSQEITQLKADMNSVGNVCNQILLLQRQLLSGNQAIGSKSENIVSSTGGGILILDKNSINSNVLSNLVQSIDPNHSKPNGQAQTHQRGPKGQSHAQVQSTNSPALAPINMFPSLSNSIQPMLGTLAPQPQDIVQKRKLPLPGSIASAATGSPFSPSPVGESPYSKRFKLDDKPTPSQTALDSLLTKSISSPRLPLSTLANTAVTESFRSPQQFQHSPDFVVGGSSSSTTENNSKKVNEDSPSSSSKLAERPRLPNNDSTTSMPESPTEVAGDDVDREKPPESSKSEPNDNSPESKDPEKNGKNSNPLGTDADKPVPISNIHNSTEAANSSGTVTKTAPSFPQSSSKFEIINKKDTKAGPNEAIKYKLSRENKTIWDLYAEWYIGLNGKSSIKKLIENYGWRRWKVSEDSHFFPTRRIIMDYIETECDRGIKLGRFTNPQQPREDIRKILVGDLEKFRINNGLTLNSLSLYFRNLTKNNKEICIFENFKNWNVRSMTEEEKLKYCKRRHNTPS
Experimental: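 Universal 'all 10-mer' protein binding microarrays (Agilent AMADID 015681) probed with GST-tagged S. cerevisiae TFs (full-length or DBD) made by in vitro transcription/translation (PURExpress), about 100-200 nM. Bound TF was detected with fluorescent anti-GST. Each ungapped 8-mer (which stands for itself and its reverse complement) is scored by the PBM enrichment score (E-score), a modified Wilcoxon-Mann-Whitney statistic from -0.5 to +0.5, computed with the Universal PBM Analysis Suite. Scale: above 0.35 generally sequence-specific binding.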

Sequence | PBM E-score
AGTGGAAT | 0.39
CGCGTTAA | -0.167
CCGATGAC | -0.0977
AACTAAAT | 0.123
CGGGTGTC | -0.116
GGGCTCAC | -0.096
ACTGGAGC | 0.0795
AAATCCCA | 0.107
GTCGCAAC | 0.0865
AAACAGGA | 0.363
AATACTGT | 0.0108
AGGGATCA | -0.054
CTTCCAGC | 0.123
TATGCCCA | -0.14
AAAGTGGT | 0.167
ACGAGCAC | -0.0665
CTCCGCGA | 0.0908
GCATCTCA | 0.139
CCTTCCAC | 0.208
CGGGCTGC | 0.234
GAGTCCCC | -0.0421
TGAGTCCA | 0.146
AGCACCAT | 0.282
CGATGGGC | -0.0735
CCATTCCC | -0.0773

Sequence | PBM E-score
ACAGGGAC | 0.107
CCATTTTA | 0.23
TCCGACAA | -0.0648
CTAGCTGC | 0.161
CCCAGTCC | -0.0352
CTGGTCAA | 0.0775
CGGGCGTC | 0.307
CGCATCCA | 0.323
CAAAATTG | 0.0415
CGACGCCA | 0.157
TGCTGCCA | -0.0494
AAAGTGGC | 0.295
AGGGTGCC | 0.39
ATTTGGAA | 0.373
CGGGTTCA | -0.204
ACGACGGG | 0.00739
CCAAAATC | 0.136
CCGCCCTA | -0.0561
CGCGTCTC | 0.301
CAGAAGAA | 0.212
GGACCGAA | 0.0294
AAGGATGA | -0.116
GCCGGCGC | 0.0181
AAGTGGTC | 0.0307
TGGAGCCA | 0.205

Sequence | PBM E-score
GAGGATAC | -0.00197
TGATGCCA | -0.0459
GGGGAGCA | -0.103
GCTAGCAC | -0.0767
CTTTACTC | -0.104
GCAACCAA | 0.302
GTGACATA | 0.217
ATTTTAGG | 0.249
AAGAGGCG | 0.0559
AAACCAAC | 0.0391
ACTGATCA | -0.148
CCCACTCC | 0.0066
AACCAACA | 0.0425
GCGGCGCA | -0.064
AGAGCTTA | -0.119
GCGCATCC | 0.331
CAAAGACC | 0.00996
ACGGCTTC | 0.238
CTCTAAGA | -0.00019
ACGGATTC | 0.237
GTCCACAA | 0.224
GCGCCTAC | 0.256
GGGACCCC | 0.00587
CACCACCG | -0.0609
CACTTCCG | 0.0282

Sequence | PBM E-score
AACACCTT | -0.0171
CGGAATTC | 0.242
GACGCTGC | 0.332
TGCTGGAA | 0.136
AAAGCTAA | -0.0138
CGCATCCG | 0.221
AGCAACCC | 0.00142
AAGGACGC | 0.256
ATTCCAAG | 0.196
CACTTCTA | 0.00557
AAAAGAAC | -0.0325
ATTAGTGA | 0.0812
AGGGCTTC | 0.339
GCAACCAC | 0.267
AGAACCGG | 0.214
CCGCAGCG | 0.0315
AGTTGGCG | 0.0665
ATCCACTC | 0.318
AGCCATGC | -0.346
AGCAAGTA | -0.149
AGATGCCC | 0.108
CCATTTAA | 0.304
GAGGCGCC | 0.302
CAGGCCAG | -0.207
AGGTTCGG | -0.0598

Sequence | PBM E-score
AGGGATTC | 0.276
TAAGCTAA | -0.153
CTGGCACC | 0.392
GCTCCGGA | 0.121
AGGAAGTC | 0.337
AAGCAGCA | -0.176
AGTGGACC | -0.0505
CACCGGAA | 0.266
ACCACTAA | 0.285
AATTAGGA | 0.315
ATGTGGTC | -0.0553
GATTCCAC | 0.382
CAAAGGAA | 0.104
AGCTTCCG | 0.433
GAACCCAA | 0.167
ACCACTGA | 0.0982
AGGAGCCC | 0.294
CACTCTGG | 0.0408
GGTGCTTA | 0.259
ACAGGTAA | 0.0538
CCTGATCC | 0.0357
TCCAGAAA | 0.304
GGTTCCCA | 0.327
TCCTCTAA | 0.282
CGGAACCA | 0.114

Sequence | PBM E-score
GTGCCCCA | -0.0431
GCTTCCAC | 0.42
CCGACATA | 0.0516
CGGTATCC | 0.282
CGTAGAAG | 0.275
AGCCCAGA | 0.0713
TGGATTAA | 0.0316
CATTGAAG | -0.12
AGTCCTGG | 0.0342
CGGGCACC | 0.376
ATTGCCGC | -0.0608
AGCTGCTA | 0.226
CGTTCCCC | -0.0544
AGTGCTCC | -0.116
CGGGATTA | -0.0698
AGGCTCAA | -0.283
CACGCACC | 0.0442
GGGACCTA | 0.0741
AAAATAGT | 0.0219
ACGGAAGA | 0.0748
CACTCCAG | 0.0875
CCGGAAGC | 0.439
GGTGGAAC | 0.0244
AACTGTAC | -0.166
AATTTACG | 0.0625

Sequence | PBM E-score
CCCAGAAA | 0.283
ATAAGAAA | 0.171
GATAACAC | -0.12
CGCTCAAC | -0.0355
AATGCTAA | 0.206
AACGGGGA | -0.00775
AAAAGTAA | 0.157
GTACTGGA | 0.235
AGATCCAA | 0.186
ACGAAGCG | 0.0293
ATGGCACC | 0.201
GGCCTGCA | -0.237
CTGCACAG | -0.0453
GGGAACCA | 0.314
CGGGGTCA | -0.096
GCGGCCCC | 0.19
GGCCTCCA | 0.172
CCACAATA | 0.3
AGAATACG | 0.182
ACAGGAAG | 0.455
ACTTTCAC | 0.0906
CTTCCTAC | 0.18
